From PubChem BioAssay AID1159580 (chemical genetic matrix, 2015)
Out of some 5,500 compounds screened, about 2,000 (36%) were called active. Roughly 18% stayed inconclusive and do not appear here. Cut-off read from the data, not from the text of the source: active = normalized growth mostly below about 0.91 (no sharp cut-off); inconclusive = no clear call, values can overlap the other calls; inactive = mostly above about 0.92. This is one part of the list.

Experiment: chemical genetic growth profiling, strain panel (AID 1159580);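 note: tested at 20 µM; growth read once vehicle control cultures reached saturation at 30 °C; 1 = growth at the plate median or of vehicle wells; lower values mean less growth of the strain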
Conditions: growth OD
[1] = S. cerevisiae deletion strains, locus YBR229C, strain ROT2, hits give low values
[2] = S. cerevisiae deletion strains, locus YDL101C, strain DUN1, hits give low values
[3] = S. cerevisiae deletion strains, locus YDR150W, strain NUM1, hits give low values
[4] = S. cerevisiae deletion strains, locus YEL061C, strain CIN8, hits give low values
[5] = S. cerevisiae deletion strains, locus YHR030C, strain SLT2, hits give low values
[6] = S. cerevisiae deletion strains, locus YJR043C, strain POL32, hits give low values
[7] = S. cerevisiae deletion strains, locus YJR075W, strain HOC1, hits give low values
[8] = S. cerevisiae deletion strains, locus YLR039C, strain RIC1, hits give low values
[9] = S. cerevisiae deletion strains, locus YLR262C, strain YPT6, hits give low values
[10] = S. cerevisiae deletion strains, locus YMR263W, strain SAP30, hits give low values
[11] = S. cerevisiae deletion strains, locus YNL153C, strain GIM3, hits give low values
[12] = S. cerevisiae deletion strains, locus YNL322C, strain KRE1, hits give low values

Measured: normalized growth

BrC12CC3CC(CC(C3)C1)C2
inactive: S. cerevisiae deletion strains, locus YAL013W, strain DEP1, hits give low values 1 | [1] 1.02 | [2] 1.01 | [3] 0.961 | [4] 1.01 | S. cerevisiae deletion strains, locus YGR078C, strain PAC10, hits give low values 0.997 | [5] 1.05 | S. cerevisiae deletion strains, locus YHR087W, strain rtc3, hits give low values 0.971 | [6] 1.02 | [7] 1.03 | S. cerevisiae deletion strains, locus YKL190W, strain CNB1, hits give low values 1 | [8] 1.02 | S. cerevisiae deletion strains, locus YLR058C, strain SHM2 (second series), hits give low values 1.02 | S. cerevisiae deletion strains, locus YLR085C, strain ARP6, hits give low values 1.01 | [9] 1.02 | S. cerevisiae deletion strains, locus YML094W, strain GIM5, hits give low values 0.997 | S. cerevisiae deletion strains, locus YMR219W, strain ESC1, hits give low values 1 | [10] 0.975 | [11] 1.02 | S. cerevisiae deletion strains, locus YNL298W, strain CLA4 (second series), hits give low values 0.996 | [12] 1.01 | S. cerevisiae deletion strains, locus YNR030W, strain Alg12, hits give low values 0.999 | S. cerevisiae deletion strains, locus YOL006C, strain TOP1, hits give low values 1.01 | S. cerevisiae deletion strains, locus YPL055C, strain LGE1, hits give low values 1.03 | S. cerevisiae deletion strains, locus YPL241C, strain CIN2, hits give low values 1 | S. cerevisiae deletion strains, locus YPR135W, strain CTF4, hits give low values 0.99

CC1CC2C(C(O)CC3(C)C2CCC3(O)C(=O)COC(=O)CCC(=O)O)C2(C)C=CC(=O)C=C12 (stereo not drawn)
inactive: S. cerevisiae deletion strains, locus YBR021W, strain FUR4, hits give low values 1.08 | [1] 1 | S. cerevisiae deletion strains, locus YCL029C, strain bik1, hits give low values 0.97 | S. cerevisiae deletion strains, locus YDL035C, strain GPR1, hits give low values 1.01 | S. cerevisiae deletion strains, locus YDL074C, strain BRE1, hits give low values 1.01 | [2] 1.01 | S. cerevisiae deletion strains, locus YDL185W, strain tfp1, hits give low values 0.959 | S. cerevisiae deletion strains, locus YDL192W, strain arf1, hits give low values 0.982 | S. cerevisiae deletion strains, locus YDR101C, strain arx1, hits give low values 0.993 | [3] 1 | S. cerevisiae deletion strains, locus YDR162C, strain NBP2, hits give low values 1.02 | S. cerevisiae deletion strains, locus YDR318W, strain mcm21, hits give low values 0.989 | S. cerevisiae deletion strains, locus YDR388W, hits give low values 0.997 | S. cerevisiae deletion strains, locus YDR502C, strain sam2, hits give low values 0.982 | [4] 1.01 | S. cerevisiae deletion strains, locus YER110C, hits give low values 0.977 | S. cerevisiae deletion strains, locus YER155C, strain BEM2, hits give low values 1.01 | S. cerevisiae deletion strains, locus YER167W, strain BCK2, hits give low values 1.01 | S. cerevisiae deletion strains, locus YGL078C, strain dbp3, hits give low values 0.984 | S. cerevisiae deletion strains, locus YGL086W, strain mad1, hits give low values 1 | S. cerevisiae deletion strains, locus YGL248W, strain PDE1, hits give low values 1.01 | S. cerevisiae deletion strains, locus YGR135W, strain pre9, hits give low values 0.982 | S. cerevisiae deletion strains, locus YGR252W, strain gcn5, hits give low values 0.992 | [5] 0.987 | S. cerevisiae deletion strains, locus YHR079C, strain IRE1 (second series), hits give low values 0.979 | S. cerevisiae deletion strains, locus YHR094C, strain hxt1, hits give low values 0.994 | S. cerevisiae deletion strains, locus YHR129C, strain ARP1, hits give low values 0.999 | S. cerevisiae deletion strains, locus YHR200W, strain rpn10, hits give low values 0.987 | S. cerevisiae deletion strains, locus YIL066C, strain RNR3, hits give low values 1.03 | S. cerevisiae deletion strains, locus YIL073C, strain SPO22, hits give low values 0.973 | S. cerevisiae deletion strains, locus YIL125W, strain kgd1, hits give low values 0.983 | S. cerevisiae deletion strains, locus YIR030C, strain dcg1, hits give low values 0.978 | S. cerevisiae deletion strains, locus YJL095W, strain BCK1, hits give low values 1.05 | S. cerevisiae deletion strains, locus YJL134W, strain LCB3, hits give low values 0.999 | S. cerevisiae deletion strains, locus YJL168C, strain set2, hits give low values 0.979 | S. cerevisiae deletion strains, locus YJL187C, strain SWE1 (second series), hits give low values 1.02 | [6] 1.04 | [7] 1 | S. cerevisiae deletion strains, locus YKL009W, strain mrt4, hits give low values 0.97 | S. cerevisiae deletion strains, locus YKL068W, hits give low values 0.968 | S. cerevisiae deletion strains, locus YKL085W, strain MDH1 (second series), hits give low values 0.994 | S. cerevisiae deletion strains, locus YKL085W, strain MDH1, hits give low values 0.994 | S. cerevisiae deletion strains, locus YKR001C, strain vps1, hits give low values 0.984 | [8] 1.03 | S. cerevisiae deletion strains, locus YLR058C, strain SHM2, hits give low values 0.999 | S. cerevisiae deletion strains, locus YLR102C, strain apc9, hits give low values 0.991 | [9] 0.98 | S. cerevisiae deletion strains, locus YLR268W, strain sec22, hits give low values 0.99 | S. cerevisiae deletion strains, locus YLR330W, strain CHS5, hits give low values 0.987 | S. cerevisiae deletion strains, locus YLR342W, strain FKS1 (second series), hits give low values 1.04 | S. cerevisiae deletion strains, locus YLR371W, strain rom2, hits give low values 0.979 | S. cerevisiae deletion strains, locus YLR418C, strain cdc73, hits give low values 1.02 | S. cerevisiae deletion strains, locus YML016C, strain PPZ1, hits give low values 1.01 | S. cerevisiae deletion strains, locus YML032C, strain rad52, hits give low values 1 | S. cerevisiae deletion strains, locus YML124C, strain tub3, hits give low values 0.987 | S. cerevisiae deletion strains, locus YMR078C, strain ctf18, hits give low values 0.979 | S. cerevisiae deletion strains, locus YMR223W, strain ubp8, hits give low values 0.981 | [10] 1.02 | S. cerevisiae deletion strains, locus YMR307W, strain GAS1, hits give low values 1.13 | S. cerevisiae deletion strains, locus YNL067W, strain RPL9B, hits give low values 1.03 | [11] 1.03 | S. cerevisiae deletion strains, locus YNL233W, strain BNI4, hits give low values 1.04 | S. cerevisiae deletion strains, locus YNL250W, strain rad50, hits give low values 0.966 | S. cerevisiae deletion strains, locus YNL271C, strain bni1, hits give low values 0.999 | S. cerevisiae deletion strains, locus YNL298W, strain CLA4, hits give low values 0.993 | S. cerevisiae deletion strains, locus YNL307C, strain MCK1, hits give low values 0.987 | [12] 1.01 | S. cerevisiae deletion strains, locus YNR052C, strain pop2, hits give low values 0.982 | S. cerevisiae deletion strains, locus YOL012C, strain htz1 0.933 | S. cerevisiae deletion strains, locus YOL147C, strain pex11, hits give low values 0.993 | S. cerevisiae deletion strains, locus YOR061W, strain CKA2, hits give low values 1 | S. cerevisiae deletion strains, locus YOR069W, strain VPS5, hits give low values 1 | S. cerevisiae deletion strains, locus YOR136W, strain idh2, hits give low values 0.99 | S. cerevisiae deletion strains, locus YOR144C, strain elg1, hits give low values 1 | S. cerevisiae deletion strains, locus YOR184W, strain ser1, hits give low values 1.01 | S. cerevisiae deletion strains, locus YOR316C, strain cot1, hits give low values 1 | S. cerevisiae deletion strains, locus YPR119W, strain clb2, hits give low values 0.986 | S. cerevisiae deletion strains, locus YPR141C, strain kar3, hits give low values 0.972 | S. cerevisiae deletion strains, locus YPR163C, strain tif3, hits give low values 0.985 | S. cerevisiae deletion strains, locus YPR167C, strain met16, hits give low values 0.969 | S. cerevisiae deletion strains, strain wtn01, hits give low values 0.995 | S. cerevisiae strains, strain wild type, hits give low values 1.01
